Laboratory results taken from the supplement of paper PMC6522484.
± gives the standard deviation of the averaged measurements.

Legend:
DLD1 [1] = test: cell viability (CellTiter-Glo) relative to plate median (fraction of plate median); higher = more viable cells; conditions: 5 µM; treatment time 24 h; reporter: 7TFP
Summary of the method: (§1)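 Two independent replicates were averaged for each reported value. Library compounds were applied at a final 5 µM for 24 h to colorectal cancer cell lines stably expressing lentiviral TCF/Wnt firefly luciferase reporters. Firefly luciferase or CellTiterGlo luminescence from each well was normalised to the plate median.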

HCT116 = test: as above; conditions: 5 µM; treatment time 24 h; reporter: TCF4/Wnt
Summary of the method: as §1

SW480 [2] = test: as above; conditions: 5 µM; treatment time 24 h; reporter: 7TFP
Summary of the method: as §1

DLD1 [3] = test: TCF/Wnt firefly luciferase reporter signal relative to plate median (fraction of plate median); higher = higher Wnt reporter signal; conditions: 5 µM; treatment time 24 h; reporter: 7TFP
Summary of the method: as §1

SW480 [4] = test: as above; conditions: 5 µM; treatment time 24 h; reporter: 7TFP
Summary of the method: as §1

O=C1C=CC(=C(c2ccc(O)cc2)c2ccc(O)cc2)C=C1
cell viability (DLD1 [1]): 0.99 ± 0.057 | cell viability (HCT116): 0.944 ± 0.018 | cell viability (SW480 [2]): 1.01 ± 0.035 | TCF/Wnt firefly luciferase reporter signal (DLD1 [3]): 0.851 ± 0.038 | TCF/Wnt firefly luciferase reporter signal (SW480 [4]): 0.93 ± 0.099

CCCCCC1C(=O)CCC1CC(=O)OC (stereo not given)
cell viability (DLD1 [1]): 0.99 ± 0.057 | cell viability (HCT116): 1.03 ± 0.084 | cell viability (SW480 [2]): 1.025 ± 0.0071 | TCF/Wnt firefly luciferase reporter signal (DLD1 [3]): 1.08 ± 0.05 | TCF/Wnt firefly luciferase reporter signal (SW480 [4]): 1.03 ± 0.066

NC(N)=Nc1nc(CSCC/C(N)=N/S(N)(=O)=O)cs1
cell viability (DLD1 [1]): 1 ± 0.083 | cell viability (HCT116): 1.01 ± 0.028 | cell viability (SW480 [2]): 0.916 ± 0.054 | TCF/Wnt firefly luciferase reporter signal (DLD1 [3]): 1.12 ± 0.092 | TCF/Wnt firefly luciferase reporter signal (SW480 [4]): 1.11 ± 0.035

COc1cc(C2Oc3cc([C@H]4Oc5cc(O)cc(O)c5C(=O)[C@@H]4O)ccc3OC2CO)ccc1O (stereo not given in full)
cell viability (DLD1 [1]): 1.09 ± 0.042 | cell viability (HCT116): 1.12 ± 0.16 | cell viability (SW480 [2]): 1.02 ± 0.014 | TCF/Wnt firefly luciferase reporter signal (DLD1 [3]): 0.993 ± 0.081 | TCF/Wnt firefly luciferase reporter signal (SW480 [4]): 0.967 ± 0.2

Nc1ccc(C(=O)O)cc1
cell viability (DLD1 [1]): 0.9785 ± 0.00071 | cell viability (HCT116): 0.996 ± 0.034 | cell viability (SW480 [2]): 0.974 ± 0.013 | TCF/Wnt firefly luciferase reporter signal (DLD1 [3]): 1.03 ± 0.035 | TCF/Wnt firefly luciferase reporter signal (SW480 [4]): 0.965 ± 0.12

Cc1cc(C(C)(C)C)cc(C)c1CC1=NCCN1
cell viability (DLD1 [1]): 1.095 ± 0.0071 | cell viability (HCT116): 1.06 ± 0.035 | cell viability (SW480 [2]): 1.07 ± 0.057 | TCF/Wnt firefly luciferase reporter signal (DLD1 [3]): 0.9565 ± 0.0064 | TCF/Wnt firefly luciferase reporter signal (SW480 [4]): 0.991 ± 0.098

COC(=O)CC[C@@H](C)[C@H]1CC[C@H]2[C@@H]3[C@H](O)C[C@@H]4C[C@H](O)CC[C@]4(C)[C@H]3C[C@H](O)[C@]12C
cell viability (DLD1 [1]): 0.98 ± 0.0099 | cell viability (HCT116): 1.06 | cell viability (SW480 [2]): 1.005 ± 0.0071 | TCF/Wnt firefly luciferase reporter signal (DLD1 [3]): 1.21 ± 0.014 | TCF/Wnt firefly luciferase reporter signal (SW480 [4]): 1.09 ± 0.092

CCOC(=O)[C@H](CCc1ccccc1)N[C@@H](C)C(=O)N1[C@H](C(=O)O)C[C@H]2CCCC[C@@H]21
cell viability (DLD1 [1]): 0.923 ± 0.14 | cell viability (HCT116): 1.02 ± 0.068 | cell viability (SW480 [2]): 0.98 ± 0.026 | TCF/Wnt firefly luciferase reporter signal (DLD1 [3]): 0.912 ± 0.052 | TCF/Wnt firefly luciferase reporter signal (SW480 [4]): 0.974 ± 0.093

C[C@@H]1OC(=O)C2=C1O[C@@H]1[C@@H](O)[C@]3(O)CCCC[C@H]3[C@](C)(C2=O)[C@@H]1C [Dihydrotetrodecamycin]
cell viability (DLD1 [1]): 1.08 ± 0.057 | cell viability (HCT116): 1.05 ± 0.071 | cell viability (SW480 [2]): 1.065 ± 0.0071 | TCF/Wnt firefly luciferase reporter signal (DLD1 [3]): 1.08 ± 0.15 | TCF/Wnt firefly luciferase reporter signal (SW480 [4]): 1.04 ± 0.069

CCOC(=O)c1c(C)cc(OC)cc1O
cell viability (DLD1 [1]): 0.947 ± 0.033 | cell viability (HCT116): 0.908 ± 0.03 | cell viability (SW480 [2]): 0.954 ± 0.066 | TCF/Wnt firefly luciferase reporter signal (DLD1 [3]): 0.874 ± 0.021 | TCF/Wnt firefly luciferase reporter signal (SW480 [4]): 1.04 ± 0.064

CCOC(=O)[C@H](CCc1ccccc1)N[C@H]1CCc2ccccc2N(CC(=O)O)C1=O
cell viability (DLD1 [1]): 0.871 ± 0.1 | cell viability (HCT116): 0.899 ± 0.068 | cell viability (SW480 [2]): 1.02 ± 0.067 | TCF/Wnt firefly luciferase reporter signal (DLD1 [3]): 1.045 ± 0.0071 | TCF/Wnt firefly luciferase reporter signal (SW480 [4]): 1.01

c1coc(CNc2ncnc3[nH]cnc23)c1
cell viability (DLD1 [1]): 0.913 ± 0.09 | cell viability (HCT116): 0.845 ± 0.17 | cell viability (SW480 [2]): 0.958 ± 0.04 | TCF/Wnt firefly luciferase reporter signal (DLD1 [3]): 0.996 ± 0.1 | TCF/Wnt firefly luciferase reporter signal (SW480 [4]): 1.04 ± 0.042

COC(=O)c1c(C)c2c(c(C)c1O)OC(=O)c1c(C)c(Cl)c(O)c(Cl)c1O2
cell viability (DLD1 [1]): 0.994 ± 0.037 | cell viability (HCT116): 0.865 ± 0.016 | cell viability (SW480 [2]): 0.9555 ± 0.0078 | TCF/Wnt firefly luciferase reporter signal (DLD1 [3]): 0.895 ± 0.083 | TCF/Wnt firefly luciferase reporter signal (SW480 [4]): 0.933 ± 0.057

CCc1cccc2c3c([nH]c12)C(CC)(CC(=O)O)OCC3 (stereo not given)
cell viability (DLD1 [1]): 0.949 ± 0.073 | cell viability (HCT116): 0.957 ± 0.089 | cell viability (SW480 [2]): 0.921 ± 0.025 | TCF/Wnt firefly luciferase reporter signal (DLD1 [3]): 1.04 ± 0.021 | TCF/Wnt firefly luciferase reporter signal (SW480 [4]): 1.08 ± 0.035

COc1ccc(C(C)=O)c(O)c1
cell viability (DLD1 [1]): 1 ± 0.037 | cell viability (HCT116): 1.04 ± 0.09 | cell viability (SW480 [2]): 1.05 ± 0.014 | TCF/Wnt firefly luciferase reporter signal (DLD1 [3]): 1.06 ± 0.071 | TCF/Wnt firefly luciferase reporter signal (SW480 [4]): 1.03 ± 0.068

O=c1cc(-c2ccccc2O)oc2cc(O)ccc12
cell viability (DLD1 [1]): 1.01 ± 0.069 | cell viability (HCT116): 1.02 ± 0.094 | cell viability (SW480 [2]): 0.976 ± 0.025 | TCF/Wnt firefly luciferase reporter signal (DLD1 [3]): 1.17 ± 0.042 | TCF/Wnt firefly luciferase reporter signal (SW480 [4]): 1.23 ± 0.085

NNC(=O)c1ccncc1
cell viability (DLD1 [1]): 0.952 ± 0.018 | cell viability (HCT116): 0.959 ± 0.049 | cell viability (SW480 [2]): 0.984 ± 0.051 | TCF/Wnt firefly luciferase reporter signal (DLD1 [3]): 0.8925 ± 0.00071 | TCF/Wnt firefly luciferase reporter signal (SW480 [4]): 1.03 ± 0.028

COC1=CC(=O)C(O)=C/C1=C\C=C\c1ccccc1
cell viability (DLD1 [1]): 1 ± 0.013 | cell viability (HCT116): 1.06 ± 0.12 | cell viability (SW480 [2]): 1 ± 0.057 | TCF/Wnt firefly luciferase reporter signal (DLD1 [3]): 1.1 ± 0.064 | TCF/Wnt firefly luciferase reporter signal (SW480 [4]): 0.905 ± 0.1

N[C@@H](Cc1cc(I)c(Oc2cc(I)c(O)c(I)c2)c(I)c1)C(=O)O
cell viability (DLD1 [1]): 1.01 ± 0.037 | cell viability (HCT116): 1.11 ± 0.042 | cell viability (SW480 [2]): 0.978 ± 0.018 | TCF/Wnt firefly luciferase reporter signal (DLD1 [3]): 1.19 ± 0.057 | TCF/Wnt firefly luciferase reporter signal (SW480 [4]): 1.17 ± 0.05

COc1cc2c(cc1OC)C(=O)C(CC1CCN(Cc3ccccc3)CC1)C2 (stereo not given)
cell viability (DLD1 [1]): 1.05 ± 0.014 | cell viability (HCT116): 1.06 ± 0.042 | cell viability (SW480 [2]): 1.06 | TCF/Wnt firefly luciferase reporter signal (DLD1 [3]): 1.12 ± 0.14 | TCF/Wnt firefly luciferase reporter signal (SW480 [4]): 1.06 ± 0.05

COc1ccc2c(C)cc(=O)oc2c1
cell viability (DLD1 [1]): 0.974 ± 0.027 | cell viability (HCT116): 0.962 ± 0.022 | cell viability (SW480 [2]): 0.939 ± 0.0071 | TCF/Wnt firefly luciferase reporter signal (DLD1 [3]): 0.803 ± 0.14 | TCF/Wnt firefly luciferase reporter signal (SW480 [4]): 0.869 ± 0.099

CC(C)(Oc1ccc(Cl)cc1)C(=O)O
cell viability (DLD1 [1]): 1.04 ± 0.021 | cell viability (HCT116): 1.17 ± 0.057 | cell viability (SW480 [2]): 1.035 ± 0.0071 | TCF/Wnt firefly luciferase reporter signal (DLD1 [3]): 1.07 ± 0.13 | TCF/Wnt firefly luciferase reporter signal (SW480 [4]): 1.1 ± 0.057

CCCCCC(=O)Cc1cc(O)cc(O)c1C(=O)Oc1cc(CC(=O)CCCCC)c(C(=O)O)c(OC)c1
cell viability (DLD1 [1]): 0.992 ± 0.04 | cell viability (HCT116): 1.01 ± 0.018 | cell viability (SW480 [2]): 0.966 ± 0.012 | TCF/Wnt firefly luciferase reporter signal (DLD1 [3]): 1.07 ± 0.15 | TCF/Wnt firefly luciferase reporter signal (SW480 [4]): 1.14 ± 0.035

C=C(C)[C@@H]1CC=C(C(=O)O)CC1
cell viability (DLD1 [1]): 1.055 ± 0.0071 | cell viability (HCT116): 1.04 ± 0.11 | cell viability (SW480 [2]): 0.995 ± 0.035 | TCF/Wnt firefly luciferase reporter signal (DLD1 [3]): 1.11 ± 0.17 | TCF/Wnt firefly luciferase reporter signal (SW480 [4]): 1.055 ± 0.0071

Cc1c(C)c2c(c(C)c1O)CCC(C)(COc1ccc(CC3SC(=O)NC3=O)cc1)O2 (stereo not given)
cell viability (DLD1 [1]): 1.05 ± 0.085 | cell viability (HCT116): 1.04 ± 0.071 | cell viability (SW480 [2]): 1.06 ± 0.021 | TCF/Wnt firefly luciferase reporter signal (DLD1 [3]): 0.942 ± 0.11 | TCF/Wnt firefly luciferase reporter signal (SW480 [4]): 1.04 ± 0.021

CN1CCN(C(c2ccccc2)c2ccccc2)CC1
cell viability (DLD1 [1]): 1.04 ± 0.021 | cell viability (HCT116): 0.953 ± 0.018 | cell viability (SW480 [2]): 1.07 ± 0.028 | TCF/Wnt firefly luciferase reporter signal (DLD1 [3]): 0.977 ± 0.12 | TCF/Wnt firefly luciferase reporter signal (SW480 [4]): 1.01 ± 0.12

C1CCN2C[C@@H]3C[C@H](CN4CCCC[C@@H]34)[C@H]2C1
cell viability (DLD1 [1]): 0.938 ± 0.076 | cell viability (HCT116): 0.9855 ± 0.0064 | cell viability (SW480 [2]): 0.93 ± 0.035 | TCF/Wnt firefly luciferase reporter signal (DLD1 [3]): 0.883 ± 0.072 | TCF/Wnt firefly luciferase reporter signal (SW480 [4]): 0.979 ± 0.03

CN1Cc2c(N)cccc2C(c2ccccc2)C1 (stereo not given)
cell viability (DLD1 [1]): 1.05 ± 0.014 | cell viability (HCT116): 1.15 ± 0.021 | cell viability (SW480 [2]): 1.03 ± 0.05 | TCF/Wnt firefly luciferase reporter signal (DLD1 [3]): 1.02 ± 0.14 | TCF/Wnt firefly luciferase reporter signal (SW480 [4]): 1.04 ± 0.014

Cn1nnnc1SCC1=C(C(=O)O)N2C(=O)[C@@H](NC(=O)[C@H](OC=O)c3ccccc3)[C@H]2SC1
cell viability (DLD1 [1]): 1.02 | cell viability (HCT116): 0.932 ± 0.056 | cell viability (SW480 [2]): 1.03 ± 0.044 | TCF/Wnt firefly luciferase reporter signal (DLD1 [3]): 0.9225 ± 0.00071 | TCF/Wnt firefly luciferase reporter signal (SW480 [4]): 0.992 ± 0.04
